Measured values taken from PubChem BioAssay.
Active and inactive are the calls of the source.

Assays:
[1] = tested on: Plasmodium falciparum Sir2 (PF13_0152, Sir2A); test: pfSir2 binders on small-molecule microarrays, primary screen, biochemical, small-molecule microarray, 635 nm fluorescence (AID 1098); conditions: small-molecule microarray binding, fluorescence 635 nm; higher = more signal;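 also: score merges spot fluorescence intensity with its signal-to-noise ratio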
[2] = small-molecule microarray binders of probe aDKK1, primary screen, biochemical, biotinylated probe, 635/667 nm fluorescence (AID 1099); conditions: higher = more signal;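 also: score merges 667nm spot fluorescence with signal to noise across triplicate slides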
[3] = small-molecule microarray binders of probe aCHRDL2, primary screen, biochemical, biotinylated probe, 635/667 nm fluorescence (AID 1100); conditions: higher = more signal
[4] = splicing luciferase reporter signal modulators, primary screen, spliceosome inhibition project, cell-based, HEK293, splice +/- reporter (AID 1101); conditions: luminescence, 24 h, higher = more signal, called active from +8 up or from −8 down;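 also: HEK293 cells carrying a splicing-competent luciferase reporter gene; test concentration not given here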
[5] = biological target: Fibroblast growth factor 10 (Homo sapiens) (UniProt O15520); test: FGF10 binders on small-molecule microarrays, primary screen, biochemical, small-molecule microarray, 635 nm fluorescence (AID 1102); conditions: FGF10 binding, fluorescence 635 nm, higher = more signal
Chain of Fibroblast growth factor 10 (Homo sapiens) (O15520 whole entry, looked up): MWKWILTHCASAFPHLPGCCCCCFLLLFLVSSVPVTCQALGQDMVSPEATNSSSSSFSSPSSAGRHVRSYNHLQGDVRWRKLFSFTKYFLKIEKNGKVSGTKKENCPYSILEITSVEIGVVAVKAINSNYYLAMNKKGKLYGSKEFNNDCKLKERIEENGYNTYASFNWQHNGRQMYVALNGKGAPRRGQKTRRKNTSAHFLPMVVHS

[6] = tested on: glycogen synthase kinase-3 (GSK3A per assay name; protocol says GSK3B); test: GSK3 binders on small-molecule microarrays, primary screen, biochemical, small-molecule microarray, 635 nm fluorescence, GSK3A (AID 1103); conditions: small-molecule microarray binding, fluorescence 635 nm; higher = more signal; also: the record names both GSK3A and GSK3B
[7] = biological target: Epidermal growth factor receptor (Homo sapiens) (UniProt P00533); test: EGFR binders on small-molecule microarrays, primary screen, biochemical, small-molecule microarray, 635 nm fluorescence (AID 1104); conditions: EGFR binding, higher = more signal;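 also: score merges 667 nm emission intensity with spot signal to noise over triplicate slides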
Chain of Epidermal growth factor receptor (Homo sapiens) (P00533 whole entry, looked up): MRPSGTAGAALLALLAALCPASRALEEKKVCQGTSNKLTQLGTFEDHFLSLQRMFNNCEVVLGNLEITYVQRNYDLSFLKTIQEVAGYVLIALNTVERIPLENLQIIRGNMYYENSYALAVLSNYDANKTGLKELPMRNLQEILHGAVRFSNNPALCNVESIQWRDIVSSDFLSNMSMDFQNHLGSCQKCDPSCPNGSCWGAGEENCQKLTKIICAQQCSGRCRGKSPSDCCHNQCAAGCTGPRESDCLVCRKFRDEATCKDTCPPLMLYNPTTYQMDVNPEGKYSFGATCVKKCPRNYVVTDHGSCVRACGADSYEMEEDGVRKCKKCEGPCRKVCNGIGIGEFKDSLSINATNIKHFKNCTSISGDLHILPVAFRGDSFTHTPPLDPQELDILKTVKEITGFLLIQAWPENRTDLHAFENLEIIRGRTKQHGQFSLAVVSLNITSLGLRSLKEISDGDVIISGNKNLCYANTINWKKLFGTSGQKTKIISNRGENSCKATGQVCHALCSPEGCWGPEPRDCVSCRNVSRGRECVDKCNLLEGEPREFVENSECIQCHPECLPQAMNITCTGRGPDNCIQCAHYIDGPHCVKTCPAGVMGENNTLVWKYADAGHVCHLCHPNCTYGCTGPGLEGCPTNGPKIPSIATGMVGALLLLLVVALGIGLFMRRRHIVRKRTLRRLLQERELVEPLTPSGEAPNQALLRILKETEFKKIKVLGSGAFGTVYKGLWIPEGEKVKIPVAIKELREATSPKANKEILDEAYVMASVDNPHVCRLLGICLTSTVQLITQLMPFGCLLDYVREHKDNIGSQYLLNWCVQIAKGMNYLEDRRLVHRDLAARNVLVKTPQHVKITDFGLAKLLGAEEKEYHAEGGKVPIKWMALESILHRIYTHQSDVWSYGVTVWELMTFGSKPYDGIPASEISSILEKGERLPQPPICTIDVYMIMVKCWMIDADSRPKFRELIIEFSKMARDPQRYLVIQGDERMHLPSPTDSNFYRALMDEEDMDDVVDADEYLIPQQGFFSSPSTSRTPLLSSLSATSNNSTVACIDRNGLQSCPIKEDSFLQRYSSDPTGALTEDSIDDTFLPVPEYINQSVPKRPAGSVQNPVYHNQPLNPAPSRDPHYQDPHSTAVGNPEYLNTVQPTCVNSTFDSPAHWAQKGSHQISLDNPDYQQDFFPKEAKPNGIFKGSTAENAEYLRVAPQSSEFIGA

[8] = biological target: Follistatin-related protein 3 (Homo sapiens) (UniProt O95633); test: FSTL3 binders on small-molecule microarrays, primary screen, biochemical, small-molecule microarray, 635 nm fluorescence (AID 1105); conditions: FSTL3 binding, higher = more signal;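 also: score merges emission near 667 nm and signal to noise per printed spot across three slides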
Chain of Follistatin-related protein 3 (Homo sapiens) (O95633 whole entry, looked up): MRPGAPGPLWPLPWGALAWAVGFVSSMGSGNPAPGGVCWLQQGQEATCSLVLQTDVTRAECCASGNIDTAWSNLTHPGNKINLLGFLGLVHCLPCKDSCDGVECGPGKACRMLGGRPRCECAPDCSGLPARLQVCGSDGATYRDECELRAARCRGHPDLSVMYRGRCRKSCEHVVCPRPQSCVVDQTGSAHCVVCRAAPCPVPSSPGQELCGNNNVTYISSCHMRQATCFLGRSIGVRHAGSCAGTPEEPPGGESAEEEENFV

[9] = biological target: Dickkopf-related protein 1 (Homo sapiens) (UniProt O94907); test: DKK1 binders on small-molecule microarrays, primary screen, biochemical, small-molecule microarray, 635 nm fluorescence scan (AID 1106); conditions: DKK1 binding, higher = more signal;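 also: score merges emission near 667 nm with signal to noise over three replicate slides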
Chain of Dickkopf-related protein 1 (Homo sapiens) (O94907 whole entry, looked up): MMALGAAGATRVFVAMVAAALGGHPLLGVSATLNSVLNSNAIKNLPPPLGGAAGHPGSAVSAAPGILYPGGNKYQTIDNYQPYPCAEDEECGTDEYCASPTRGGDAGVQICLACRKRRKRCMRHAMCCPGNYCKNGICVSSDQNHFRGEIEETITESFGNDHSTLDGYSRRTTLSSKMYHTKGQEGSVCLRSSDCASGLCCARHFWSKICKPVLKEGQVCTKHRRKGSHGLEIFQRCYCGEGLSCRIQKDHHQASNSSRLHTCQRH

[10] = tested on: Inhibin beta A chain (activin A); test: INHBA (activin A) binders on microarrays, primary screen, biochemical, small-molecule microarray, 635 nm fluorescence scan (AID 1107); conditions: small-molecule microarray binding, higher = more signal;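 also: mouse activin A protein probed at 4.33 µg/mL on printed slides; score merges bound-protein fluorescence near 667 nm with spot signal-to-noise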
[11] = tested on: Human papillomavirus type 1a protein E7 (residues 44-93); test: HPV1a E7 fragment binders on microarrays, primary screen, biochemical, small-molecule microarray, residues 44-93, 635 nm fluorescence (AID 1108); conditions: small-molecule microarray binding, fluorescence 635 nm; higher = more signal;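 also: E7 fragment applied at 1 µg/mL in TBST for 1 h at 4 C; score combines spot fluorescence with its signal to noise ratio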
[12] = modulators of HCV replicon luciferase signal, primary screen, HCV replication inhibitor project, Huh7 cells, luciferase reporter (AID 1109); conditions: 48 h, higher = more signal;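 also: huh7 hepatoma cells harbouring a luciferase neomycin HCV replicon reporter; luciferase luminescence as measure of HCV replicon replication; test concentration not given here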
[13] = biological target: Left-right determination factor 2 (Homo sapiens) (UniProt O00292); test: LEFTY2 binders on small-molecule microarrays, primary screen, biochemical, small-molecule microarray, 635 nm fluorescence scan (AID 1110); conditions: LEFTY2 binding, higher = more signal
Chain of Left-right determination factor 2 (Homo sapiens) (O00292 whole entry, looked up): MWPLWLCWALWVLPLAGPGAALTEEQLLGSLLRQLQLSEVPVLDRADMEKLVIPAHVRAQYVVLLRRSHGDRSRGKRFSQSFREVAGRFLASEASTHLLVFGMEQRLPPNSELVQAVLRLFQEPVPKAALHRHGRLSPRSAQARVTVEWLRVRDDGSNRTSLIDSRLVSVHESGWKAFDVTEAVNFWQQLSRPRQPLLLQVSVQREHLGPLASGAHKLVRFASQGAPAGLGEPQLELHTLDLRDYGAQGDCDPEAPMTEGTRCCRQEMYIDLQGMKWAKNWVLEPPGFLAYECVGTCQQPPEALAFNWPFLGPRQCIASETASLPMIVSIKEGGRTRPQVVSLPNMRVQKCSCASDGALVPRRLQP

[14] = biological target: Calmodulin-1 (Homo sapiens) (UniProt P0DP23); test: CALM1 binders on microarrays, EGTA buffer, profiling panel, biochemical, small-molecule microarray, Cy5-labelled CALM1 (AID 1111); conditions: Cy5-CALM1 binding fluorescence, higher = more signal;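 also: labelled calmodulin applied in Tris saline Tween buffer holding calcium plus EGTA and DTT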
[15] = biological target: Calmodulin-1 (Homo sapiens) (UniProt P0DP23); test: calcium-bound CALM1 binders on microarrays, profiling panel, artefact control for SMM control-protein annotation, biochemical, small-molecule microarray, Cy5-labelled CALM1, plus calcium (AID 1112); conditions: Cy5-CALM1 binding fluorescence, higher = more signal;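 also: score merges spot fluorescence with signal to noise from triplicate slides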
[16] = small-molecule microarray binders of probe aWnt5a, primary screen, biochemical, biotinylated probe, 635/667 nm fluorescence (AID 1113); conditions: higher = more signal;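 also: score merges 667 nm fluorescence intensity with signal-to-noise per printed feature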
[17] = small-molecule microarray binders of probe aShh, primary screen, biochemical, biotinylated probe, 635/667 nm fluorescence (AID 1114); conditions: higher = more signal;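 also: probe is biotin-labelled aShh protein from a stem cell growth factor screen; measures binding of labelled protein to compounds printed on the slide; score merges feature fluorescence at 667 nm with signal-to-noise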
[18] = small-molecule microarray binders of probe aNog, primary screen, biochemical, biotinylated probe, 635/667 nm fluorescence (AID 1115); conditions: higher = more signal;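 also: probe is biotinylated aNog protein used at 0.15 µg/mL for 1 h at 4 C; z-score combines 667 nm fluorescence of each spot with its signal to noise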
[19] = biological target: Torsin-1A-interacting protein 1 (Homo sapiens) (UniProt Q5JTV8); test: LAP1 binders from COS7 cell lysate, primary screen, small-molecule microarray, 635/667 nm fluorescence (AID 1116); conditions: COS7-hLAP1 lysate binding, 635 nm fluorescence, higher = more signal
Chain of Torsin-1A-interacting protein 1 (Homo sapiens) (Q5JTV8 whole entry, looked up): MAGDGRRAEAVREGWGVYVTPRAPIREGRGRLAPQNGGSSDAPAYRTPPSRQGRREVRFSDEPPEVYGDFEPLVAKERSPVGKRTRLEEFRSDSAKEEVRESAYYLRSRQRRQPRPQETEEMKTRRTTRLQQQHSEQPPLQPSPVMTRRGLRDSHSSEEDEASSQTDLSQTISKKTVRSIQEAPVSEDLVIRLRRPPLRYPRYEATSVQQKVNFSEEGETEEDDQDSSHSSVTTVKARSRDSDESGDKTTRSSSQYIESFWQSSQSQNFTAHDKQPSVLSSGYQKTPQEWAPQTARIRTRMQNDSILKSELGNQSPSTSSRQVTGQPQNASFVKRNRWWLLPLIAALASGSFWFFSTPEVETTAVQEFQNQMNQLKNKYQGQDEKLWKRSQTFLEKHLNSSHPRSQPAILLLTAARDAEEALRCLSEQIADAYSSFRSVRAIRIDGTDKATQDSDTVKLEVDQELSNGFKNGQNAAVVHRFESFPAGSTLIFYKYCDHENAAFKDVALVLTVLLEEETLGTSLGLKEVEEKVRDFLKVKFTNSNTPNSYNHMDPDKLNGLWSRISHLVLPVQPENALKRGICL

[20] = biological target: Alpha-bungarotoxin (Bungarus multicinctus) (UniProt P60615); test: alpha-bungarotoxin binders on microarray, profiling panel, artefact control for SMM control protein annotation, biochemical, small-molecule microarray, Alexa647 label, 635/667 nm fluorescence (AID 1117); conditions: alpha-BTX-A647 binding fluorescence, higher = more signal
Chain of Alpha-bungarotoxin (Bungarus multicinctus) (P60615 whole entry, looked up): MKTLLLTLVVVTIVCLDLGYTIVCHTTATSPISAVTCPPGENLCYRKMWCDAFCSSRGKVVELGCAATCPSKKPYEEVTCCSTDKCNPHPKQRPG

| Structure (SMILES) | composite z-score [1] | composite z-score [2] | composite z-score [3] | z-score [4] | composite z-score [5] | composite z-score [6] | composite z-score [7] | composite z-score [8] | composite z-score [9] | composite z-score [10] | composite z-score [11] | z-score [12] | composite z-score [13] | composite z-score [14] | composite z-score [15] | composite z-score [16] | composite z-score [17] | composite z-score [18] | composite z-score [19] | composite z-score [20] |
| --- | --- | --- | --- | --- | --- | --- | --- | --- | --- | --- | --- | --- | --- | --- | --- | --- | --- | --- | --- | --- |
| C=C(CCCC)C(=O)CC[C@H](OC(=O)c1ccccc1-c1ccccc1C(=O)O)c1cccc(OCCO)c1 | 0.642 | -0.399 | -0.454 | -0.289 (inactive) | -0.282 | -0.121 | -0.988 | -0.578 | 0.0668 | 1.33 | -0.109 | -1.92 | 0.0292 | -0.268 | -0.832 | -0.13 | -0.0866 | -0.318 | 0.206 | -0.0274 |
| COC(=O)[C@@]1(Cc2ccc(F)cc2)[C@H]2c3cc(C(=O)N(C)C)n(Cc4ccsc4Br)c3C[C@H]2CN1C(=O)c1ccccc1 | 1.3 | 2.31 | 1.36 | -3.81 (inactive) | 1.16 | 0.0579 | 1.51 | 0.369 | 0.0249 | 0.5 | -0.468 | -0.787 | 0.648 | 2.16 | 0.981 | 1.37 | 2.15 | -0.0209 | 1.53 | 0.427 |
| [N-]=[N+]=NCc1ccccc1[C@H]1OC(c2ccc(OCCCO)cc2)=N[C@@]1(Cc1ccccc1N=[N+]=[N-])C(N)=O | 1 | 0.853 | 0.879 | -0.146 (inactive) | 1.3 | 1.29 | 0.32 | 0.828 | 0.28 | 1.02 | 1.44 | -1 | 0.373 | 1.1 | 0.613 | 0.117 | -0.111 | 0.924 | 0.154 | 1.03 |
| COc1ccc(CCNC(=O)[C@@]2(c3ccc([N+](=O)[O-])cc3)CC(=O)N(C3CCCCC3)[C@@H]2c2ccc(CO)cc2I)cc1 | 0.401 | -0.0644 | -0.0582 | 0.845 (inactive) | 0.823 | 0.56 | 0.19 | 0.241 | 0.608 | 0.44 | 0.535 | -2.57 | 0.497 | 0.529 | 0.113 | -0.0643 | 0.108 | 0.639 | 0.733 | 0.201 |
| CC[C@H]1C2=C3C(CC[C@H]4C(OCc5ccc(F)cc5C(F)(F)F)OC[C@](C)([C@@H]34)N(C(=O)OC(C)(C)C)C2)C(COC(C)=O)C1COC(C)=O (stereo not given in full) | 0.386 | 0.62 | 0.971 | -0.695 (inactive) | 0.402 | 0.665 | -0.379 | 0.418 | -0.583 | 0.691 | 1.35 | -0.567 | -0.747 | 1.97 | 1.15 | 0.24 | 1.15 | -0.313 | 0.0366 | 0.729 |
| CCN1C(=O)C2CC(=O)C3C(CN(S(=O)(=O)c4ccc(C)cc4)C3c3ccc(C)cc3)C2C1=O (stereo not given) | 0.959 | 0.972 | 0.882 | -0.106 (inactive) | 0.193 | 0.338 | -0.483 | -0.167 | -0.295 | 1.15 | -1.69 | -2.44 | 0.015 | 1.85 | 0.495 | -0.0269 | 0.749 | 0.685 | 1.08 | -0.344 |
| CCCNC(=O)[C@@]1(Sc2ccc(C)cc2)CC(=O)N(Cc2cc(C(F)(F)F)cc(C(F)(F)F)c2)[C@@H]1c1ccc(CO)cc1 | -0.441 | -0.09 | 0.738 | -1.58 (inactive) | 0.0468 | -0.365 | -0.738 | -0.888 | -1.2 | 0.108 | 0.156 | -1.83 | -0.272 | -0.159 | 0.441 | -0.0944 | -0.291 | -0.164 | 0.443 | 0.0468 |
| COC(=O)[C@@]1(Cc2ccc(F)cc2)[C@H]2c3cc(C(=O)N4CCCC4)n(Cc4ccc(C(F)(F)F)nc4)c3C[C@H]2CN1C(=O)c1ccccc1 | 0.513 | 0.16 | 1.33 | -0.375 (inactive) | 0.472 | 1.3 | 0.643 | 1.19 | -0.417 | 0.843 | 1.18 | -2.15 | 0.0089 | 2.16 | 0.557 | 0.106 | -0.382 | -1.06 | 0.873 | 0.615 |
| C=C1C(=O)C=C2CN(C(=O)c3ccccc3)[C@@](Cc3ccc(F)cc3)(C(=O)OC)[C@@H]12 | 0.641 | 1.16 | 1.21 | -0.756 (inactive) | 0.941 | 1.2 | -0.0735 | 1.06 | -0.519 | 1.05 | 1.39 | -3.68 | -0.406 | 2.19 | 1.08 | 0.177 | -0.0626 | 1.99 | 0.952 | 1.85 |
| COc1cc(CO)cc(I)c1O[C@H]1C=C(C(=O)NCCO)C[C@@H](N(CCN2CCOCC2)C(=O)C2CCCO2)[C@@H]1O (stereo not given in full) | 0.226 | -0.309 | -0.521 | 0.0133 (inactive) | 0.322 | 0.507 | 0.488 | 0.152 | 0.516 | 0.356 | 0.35 | 0.109 | 0.445 | -0.292 | -0.671 | -0.0606 | -0.0769 | -0.248 | 0.11 | -0.197 |
| Cc1ccc(S[C@]2(C(=O)NC3CC3)CC(=O)N(C3Cc4ccccc4C3)[C@@H]2c2ccc(CO)cc2I)cc1 | 0.911 | 0.379 | 0.524 | -1.38 (inactive) | -0.745 | -0.641 | -1.62 | -1.11 | -0.826 | 0.771 | 0.451 | -2.14 | -1.05 | 2.09 | -0.628 | -0.0758 | -0.375 | 0.144 | -0.623 | -0.0871 |
